Assay results from PubChem BioAssay (NCATS).
Results filed as inconclusive are left out. A call without a number means that no potency is given here. A number with no mark means an inactive call. Calls of active or inactive are those of the source. Calls follow the shape of the dose curve; as a rule, active = well fitted inhibition curve with a large enough effect; inconclusive = small, poorly fitted or top-dose-only effect; inactive = no such curve, though single readings can be large or run the other way.

What was measured:
[1] = tested on: Zika virus NS2B-NS3 protease (unlinked complex); test: Primary screen GU Rhodamine qHTS for Zika virus inhibitors: Unlinked NS2B-NS3 protease assay (AID 1347159); also: nearly all actives have a fitted effect of over 60% in size; also: potency is read from the fitted curve at half-maximal effect
Procedure, shortened: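 Noncovalent NS2B hydrophilic domain/NS3 protease complex (25 nM final) in 10 mM Tris-HCl pH 8.0, 0.01% Tween 20, preincubated 15 min with compounds (up to 114 microM), then 1.5 microM Rhodamine110 substrate. Fluorescence change over 15 min fitted to 4-parameter Hill.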

[2] = tested on: Zika virus NS2B-NS3 protease (linked construct); test: Primary screen NINDS Rhodamine qHTS for Zika virus inhibitors (AID 1347160); also: nearly all actives have a fitted effect of over 55% in size
Procedure, shortened: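 Purified NS2B-NS3 protease with the NS2B hydrophilic domain joined by a flexible linker (25 nM) in 10 mM Tris-HCl pH 8.0, 0.01% Tween 20, preincubated 15 min at RT with compound; Rhodamine110 peptide substrate 1.5 µM; fluorescence change over 15 min; 4-parameter Hill fit.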

Structure (SMILES)	Potency [1]	Potency [2]
O=C(/C=C/c1ccc(O)cc1)OC[C@H]1O[C@@H](OC(=O)/C=C/c2ccccc2)[C@H](O)[C@@H](O)[C@@H]1O	inactive	inactive
CC1NC(=O)C(Cc2c[nH]c3ccccc23)NC1=O (configuration not stated)	inactive	inactive
CN1C(=O)N[C@@H](Cc2c[nH]c3c(Cl)cccc23)C1=O	inactive	inactive
CC1(CO)CC[C@]2(C(=O)O[C@@H]3O[C@H](CO)[C@@H](O)[C@H](O)[C@H]3O)CC[C@]3(C)C(=CCC4[C@@]5(C)CC[C@H](O[C@@H]6O[C@H](C(=O)O)[C@@H](O)[C@H](O)[C@H]6O)C(C)(C)C5CC[C@]43C)C2C1 (some centres not stated)	inactive	inactive
COc1ccccc1CC(C(=O)O)N(C)C(=O)c1ccccc1 (configuration not stated)	inactive	inactive
C=C1CCC2(OC1)OC1CC3C4CC=C5CC(O)CC(O[C@@H]6OC[C@@H](O)[C@H](O)[C@H]6O)C5(C)C4CCC3(C)C1(O)C2C (some centres not stated)	inactive	inactive
COc1cc(N2CCC(N(C)C)CC2)ccc1Nc1ncc(Cl)c(Nc2ccccc2P(C)(C)=O)n1	inactive	inactive
CC[C@H]1OC(=O)C[C@@H](O)[C@H](C)[C@@H](O[C@@H]2O[C@H](C)[C@@H](O)[C@H](N(C)C)[C@H]2O)[C@@H](CCN2C[C@H](C)C[C@H](C)C2)C[C@@H](C)C(=O)/C=C/C(C)=C/[C@@H]1CO[C@@H]1O[C@H](C)[C@@H](O)[C@@H](OC)[C@H]1OC	inactive	inactive
C=CCc1ccc(O[C@@H]2O[C@H](CO)[C@@H](O)[C@H](O)[C@H]2O)c(OC)c1	12.6 µM (active)	inactive
CC(=O)OC(CSC1CCC(=O)OC(C)CCC(=O)C1)C(=O)O (configuration not stated)	inactive	inactive
COc1cc(C/C(=C/NC(C)=O)N(CC(=O)Cc2ccccc2)C(C)=O)cc2c1OCO2	inactive	inactive
COC1CC(=O)C23C(=O)NC(CC(C)C)C2C(C)C(C)=CC3/C=C(\C)CCC1O (configuration not stated)	inactive	inactive
CCC(=O)N[C@@H]1Cc2ccccc2[C@H](c2ccccc2)C1	inactive	inactive
O=C(NCc1ccc(OC(F)(F)F)cc1)C1c2ccccc2C(=O)N1C1CCOCC1 (configuration not stated)	inactive	inactive
CC1(C)CC[C@]2(C(=O)O[C@@H]3O[C@H](CO)[C@@H](O)[C@H](O)[C@H]3O)CC[C@]3(C)C(=CCC4[C@@]5(C)C[C@@H](O)[C@H](O)C(CO)(CO)C5CC[C@]43C)C2[C@@H]1O (some centres not stated)	inactive	inactive
CN(NC(=O)CC(=O)NN(C)C(=S)c1ccccc1)C(=S)c1ccccc1	inactive	inactive
